# Compounds with a hit are over-represented: about 1.6% of the library has one in this group of screens.
# KCNQ2 inh: rat KCNQ2 potassium channel inhibitors, primary screen, cell-based, CHO-K1, FluxOR thallium flux, B-score; Potassium voltage-gated channel subfamily KQT member 2 (Rattus norvegicus), O88943; 20 min; hits give low values; B-score at 10 µM; 310,000 compounds, 1.1% hits; AID 2156, 2009;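 active = fluorescence ratio B-score at most minus 3 library SDs, with starting brightness B-score within 2 library SDs, cut at about -5.5 in these data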
# KCNQ2 enhance: potentiators of rat KCNQ2 potassium channel. CHO-K1 KCNQ2, FluxOR thallium flux fluorescence; hits give high values. B-score at 10 µM. 310,000 compounds, 0.54% hits;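 active = fluorescence ratio B-score at least 3 SD of library B-scores, with initial fluorescence B-score within 3 of them, cut at about 5.3 in these data; same plate scores as AID 2156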;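 note: B-score of peak minus minimum over baseline fluorescence ratio after K+ and Tl+ stimulus; positive B-score means potentiation of KCNQ2 with more thallium influx and brighter signal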
# Kir21 conf inh: mouse Kir2.1 channel blockers, retest, confirmation, cell-based, FluxOR thallium flux, duplicate; 2,300 compounds, 41% hits; Tl flux remaining, % of negative control (hits give low values), % at 10 µM; shares compounds with KCNQ2 enhance; Kir2.1-expressing cells, FluxOR thallium flux fluorescence; hits give low values;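 active = Primary-screen hit whose thallium flux fell at least 3 control SD below untreated wells in both duplicates, with normal baseline fluorescence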;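 note: 0% = blank wells without stimulus and 100% = stimulated no-compound controls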
# Target sequence (P35561 whole entry, looked up): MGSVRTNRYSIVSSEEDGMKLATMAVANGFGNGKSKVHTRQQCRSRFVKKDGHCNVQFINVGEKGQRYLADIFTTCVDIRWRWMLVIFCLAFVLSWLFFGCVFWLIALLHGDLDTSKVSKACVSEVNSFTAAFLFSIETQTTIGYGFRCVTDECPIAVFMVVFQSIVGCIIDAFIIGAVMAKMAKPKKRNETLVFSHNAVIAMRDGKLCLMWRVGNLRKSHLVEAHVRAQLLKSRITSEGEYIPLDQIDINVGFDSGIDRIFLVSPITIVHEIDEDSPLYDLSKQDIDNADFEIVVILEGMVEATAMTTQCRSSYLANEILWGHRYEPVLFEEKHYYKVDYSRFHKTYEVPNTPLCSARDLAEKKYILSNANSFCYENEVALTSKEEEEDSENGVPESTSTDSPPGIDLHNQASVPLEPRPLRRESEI
# HEK293 ctr: counter-screen for Kir2.1 inhibitors: effect in parental HEK293 cells; shares compounds with KCNQ2 enhance; FluxOR thallium flux fluorescence; 0% = unstimulated blank wells; FluxOR signal as % of negative control (100 = no effect), % at 10 µM; 2,300 compounds, 19% hits;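 active = dye signal at least 3 control SD above or below untreated wells in both duplicates, raw fluorescence within 3, either direction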;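 note: percent is based on the flux ratio of peak minus minimum fluorescence over baseline F0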
# CHO-K1 ctr: nonspecific thallium flux increase in parental CHO-K1, confirmation, counter-screen for KCNQ2 potentiator project, cell-based, FluxOR thallium flux, duplicate; shares compounds with KCNQ2 enhance; activity increase over 3SD of controls, % at 10 µM; 1,200 compounds, 43% hits; AID 2282, 2010; parental CHO-K1 cells, FluxOR thallium flux fluorescence; zero = vehicle mean+3SD, 100% = vehicle-minus-blank window;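 active = signal rise of at least 3 SD above the untreated control mean, in both duplicate wells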;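 note: counter screen of KCNQ2 potentiator hits so any rise reflects channel-independent effects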
# KCNQ1 pot spec: human KCNQ1 channel potentiation off-target, confirmation, selectivity assay for KCNQ2 potentiator project, cell-based, CHO, FluxOR thallium flux | AID 2283, 2010 | shares compounds with KCNQ2 enhance | CHO KCNQ1 stable, FluxOR thallium flux fluorescence; beyond 3SD, as % of vehicle-control signal | 1,200 compounds, 28% hits | activation over 3SD threshold, % at 10 µM;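 active = fluorescence ratio rise of at least 3 SD of vehicle wells above their mean, in both replicate wells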;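 note: 0% = vehicle mean plus 3 SD and 100% = vehicle minus unstimulated blank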
# KCNQ2 pot conf: rat KCNQ2 channel potentiators, confirmation, cell-based, CHO, FluxOR thallium flux, duplicate; shares compounds with KCNQ2 enhance; CHO-KCNQ2 cells, FluxOR thallium flux fluorescence; potentiation, less the hit threshold, % at 10 µM; 1,200 compounds, 68% hits; AID 2287, 2010;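 active = fluorescence ratio rising 3 SD or more over the vehicle control mean in both replicates, plus primary screen hit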;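 note: peak minus minimum thallium fluorescence divided by baseline after K/Tl stimulus; 0% = vehicle mean plus 3 SD and 100% = vehicle minus unstimulated blank difference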
# Kir2-1 sel: mouse Kir2.1 channel activation off-target, confirmation, selectivity assay for KCNQ2 potentiator project, cell-based, HEK293, FluxOR thallium flux. shares compounds with KCNQ2 enhance. HEK293 Kir2.1, FluxOR thallium flux fluorescence. activity over 3SD threshold, % at 10 µM. 1,200 compounds, 2% hits. AID 2345, 2010;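 active = fluorescence ratio rise of at least 3 SD above the vehicle-control mean, seen in both replicates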;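 note: 0% = vehicle mean plus 3 SD and 100% = vehicle minus no-stimulus blank window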
# KCNQ2 W236L MoA: potentiators of retigabine-insensitive KCNQ2 W236L, mechanism study for KCNQ2 potentiator project, cell-based, rat KCNQ2 W236L, CHO, automated patch clamp | current increase over 3SD of negative controls (%), hits give high values, % at 25 µM | automated patch clamp current | shares compounds with KCNQ2 enhance | 940 compounds, 10% hits;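 active = current increase at least 3 SD of the untreated controls above them in both duplicate recordings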
# Active calls of the source: *; i = inactive; / = no result given.
SMILES,KCNQ2 inh,KCNQ2 enhance,Kir21 conf inh,HEK293 ctr,others
COc1ccc(C(=O)Nn2c(C)nc3ccccc3c2=O)c(OC)c1,i,/,/,/,
COc1ccc(NC(=O)CC2CCCC2)cc1S(=O)(=O)N1CCCCC1,i,1.6,/,/,
Cc1ccc(C)c(CN2CCC(n3nccc3NC(=O)CCCc3ccccc3)CC2)c1,i,0.06,/,/,
COc1ccc(C[C@H]2CN3C(=NC[C@H]3Cc3ccccc3)N2CCNC(=O)CCC2CCCCC2)cc1,i,/,47%*,i,
Cc1[nH]c(-c2ccccn2)nc(=S)c1Cl,i,11*,i,298%*,CHO-K1 ctr=-9;KCNQ1 pot spec=-7;KCNQ2 pot conf=42*;Kir2-1 sel=-18;KCNQ2 W236L MoA=i
CN(CC(=O)NCCc1ccc(F)cc1)Cc1ccc(Br)cc1,-5.7*,-5.7,58%*,i,
CC(C)(C)c1ccc(SCCc2cccnc2)cc1,i,/,/,/,
N=C1S/C(=C\c2ccco2)C(=O)N1c1ccc2c(c1)OCO2,i,/,/,/,
CCCCc1ccc(NC(=O)CC(C)C)cc1,i,7.4*,i,280%*,CHO-K1 ctr=-19;KCNQ1 pot spec=-2;KCNQ2 pot conf=94*;Kir2-1 sel=-21;KCNQ2 W236L MoA=i
COCCNC(=O)/C(C#N)=C/c1cccc(/C=C(\C#N)C(=O)NCCOC)c1,i,9.3*,i,i,CHO-K1 ctr=-7;KCNQ1 pot spec=2.5*;KCNQ2 pot conf=1.3*;Kir2-1 sel=-30;KCNQ2 W236L MoA=9.2%*
CCN(CC)C(=O)Cn1cc(S(=O)(=O)CC(=O)NCc2ccc(C)cc2)c2ccccc21,i,0.06,/,/,
COCC(=O)Oc1c(Sc2ccccc2[N+](=O)[O-])c(C)nn1C(C)(C)C,i,/,/,/,
O=C(Nc1cccc2ncccc12)C12CC3CC(CC(C3)C1)C2,i,1.2,/,/,
Cc1cc(OCCCN2CCCC2)ccc1Cl,i,0.48,/,/,
c1ccc(CN2c3ccccc3-c3nc4ccccc4n3C2c2ccccn2)cc1 (configuration not stated),i,/,/,/,
COC(=O)C1=NN(C(=O)c2ccc(Cl)cc2)C(O)(c2ccccc2)C1 (configuration not stated),i,7.2*,i,424%*,CHO-K1 ctr=-13;KCNQ1 pot spec=95*;KCNQ2 pot conf=55*;Kir2-1 sel=-12;KCNQ2 W236L MoA=i
O=c1nc(SCc2c(F)cccc2Cl)nc(-c2ccc(Cl)cc2)[nH]1,i,2.9,/,/,
CCc1cccc(NC(=O)CCCSc2nc3ccccc3[nH]2)c1,i,/,/,/,
CCOc1ccccc1/C=C/c1onc(C)c1S(=O)(=O)N1CCC(C(=O)N2CCCCCC2)CC1,i,0.49,/,/,
CC(C)CN1CCC(=O)N([C@H](CO)Cc2ccccc2)CC1,i,0.9,/,/,
Cn1c(CNc2nc3ccccc3n2CCN2CCCCC2)nc2ccccc21,i,/,/,/,
COc1ccccc1C(CCN(Cc1cccs1)C(C)=O)c1ccco1 (configuration not stated),i,/,/,/,
O=C(NC(=S)Nc1nc2ccc(F)cc2s1)c1ccco1,i,13*,i,i,CHO-K1 ctr=-16;KCNQ1 pot spec=-33;KCNQ2 pot conf=26*;Kir2-1 sel=-33;KCNQ2 W236L MoA=i
O=C(NN=C1CCN(Cc2ccccc2)CC1)C(O)c1ccccc1 (configuration not stated),i,/,/,/,
CCc1ccccc1NC(=S)N(CCCN1CCOCC1)Cc1cccs1,i,0.25,/,/,

# Source: PubChem BioAssay (Johns Hopkins Ion Channel Center)
